According to PubChem BioAssay (Tox21):
Inconclusive results are not listed. Where a call stands in place of a potency, no number is given. Calls of active or inactive are those of the source. Unless noted, the call rests on the fitted dose curve.

Experiments:
[1] = Nuclear factor erythroid 2-related factor 2/antioxidant responsive element (Nrf2/ARE) small molecule agonists: qHTS cell viability counter screen in human keratinocytes (AID 1919968; active means well fitted curve in the direction sought with a large enough effect in the repeat runs; an effect the other way counts as inactive or inconclusive; further: nearly all actives have a fitted effect of over 55% in size)
Summary of the method: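 Cytotoxicity was multiplexed with the Nrf2/ARE luciferase assay in the same wells. Stably transfected HaCaT keratinocytes were treated with test compounds for 23 h at 37 C. Cell viability was then measured by CellTiter-Fluor fluorescence.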

[2] = Nuclear factor erythroid 2-related factor 2/antioxidant responsive element (Nrf2/ARE) small molecule agonists: luciferase reporter gene qHTS assay in human keratinocytes (AID 1919969); further: nearly all actives have a fitted effect of over 35% in size
[3] = target: Gonadotropin-releasing hormone receptor (Homo sapiens) (UniProt P30968); assay: Human gonadotropin-releasing hormone receptor (GnRHR) small molecule agonists, calcium flux assay in GnRHR-HEK293 cells (AID 1920063); further: nearly all actives have a fitted effect of over 35% in size
Summary of the method: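 Agonist activity was measured as intracellular calcium flux in HEK293 cells engineered to stably express human GnRHR. After dye loading for 1 hour at 37 C, compounds in DMSO were added and fluorescence was followed for 3 minutes.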

[4] = target: KiSS-1 receptor (Homo sapiens) (UniProt Q969F8); assay: Human kisspeptin (KISS1R) small molecule agonists, calcium flux assay in KISS1R-HEK293 cells (AID 1920064; active means well fitted curve in the direction sought with a large enough effect in the repeat runs; an effect the other way counts as inactive or inconclusive)
Summary of the method: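 Agonist activity is monitored as intracellular calcium rise in engineered HEK293 cells carrying human KISS1R. Cells are dye-loaded for 1 h at 37 C before compound addition, and fluorescence is recorded for 3 min.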

[5] = G protein-coupled receptor (GPCR) small molecule agonists, calcium flux assay: HEK293 wild type cell line counter screen (AID 1920065)
Summary of the method: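 Seed cells, incubate 18 h (37 C, 5% CO2); add calcium dye, 1 h at 37 C; pin-transfer compounds, ATP control or DMSO; read fluorescence 480/540 nm each second for 3 min.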

[6] = p53 small molecule agonists, cell-based qHTS assay with human liver microsomes (AID 1963577);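 further: p53 response element beta-lactamase reporter cells with liver microsomes plus NADPH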
Summary of the method: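 In this qHTS, p53 response-element beta-lactamase cells receive test compound together with a microsome/NADPH activating system (0.5 mg/mL final each) and are incubated 16 h at 37 C before LiveBLAzer fluorescence detection.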

[7] = p53 small molecule agonists, cell-based qHTS assay with human liver microsomes: qHTS cell viability counter screen (AID 1963579); further: nearly all actives have a fitted effect of over 45% in size
Summary of the method: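 Metabolically activated exposure: compounds, human liver microsomes and NADPH (0.5 mg/mL final apiece) were added to p53RE-bla cells seeded 5 h earlier, left 16 h at 37 C, and then assessed for viability by CellTiter-Glo luminescence.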

[8] = p53 small molecule agonists, cell-based qHTS assay with rat liver microsomes: qHTS cell viability counter screen (AID 1963580); further: nearly all actives have a fitted effect of over 45% in size
Summary of the method: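 Counter screen for cytotoxicity under metabolic activation: rat liver microsomes and NADPH, 0.5 mg/mL final each, added with compounds to p53RE-bla HCT-116 cells; 16 h at 37 C, then ATP luminescence read.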

[9] = p53 small molecule agonists, cell-based qHTS assay: qHTS cell viability counter screen (AID 1963581); further: nearly all actives have a fitted effect of over 45% in size
Summary of the method: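 Viability was counter-screened in parallel with the p53 agonist reporter by measuring intracellular ATP luminescence in the same HCT-116 p53RE-bla wells after 16 h compound treatment at 37 C.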

[10] = p53 small molecule agonists, cell-based qHTS assay (AID 1963582; active means well fitted activation curve with a large enough effect in the signal ratio in the repeat runs, not every such curve was filed as active; the % refers to the signal ratio)
Summary of the method: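 Cells carrying a p53-responsive bla reporter are treated with test compounds for 16 h at 37 C; beta-lactamase activity is then detected with LiveBLAzer B/G FRET substrate after 2 h at room temperature.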

[11] = target: 5-hydroxytryptamine receptor 2A (Homo sapiens) (UniProt P28223); assay: 5-hydroxytryptamine receptor 2A (HTR2A) small molecule antagonists, cell-based qHTS assay (AID 1963586); further: nearly all actives have a fitted effect of over 45% in size
Summary of the method: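 CHO cells stably expressing human HTR2A were plated for 18 h at 37 C, then loaded with calcium dye for 1 h. Compounds were preincubated 5 min at room temperature before DOI (4 nM solution) was added. Kinetic fluorescence was read for 3 min.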

[12] = target: 5-hydroxytryptamine receptor 2A (Homo sapiens) (UniProt P28223); assay: 5-hydroxytryptamine receptor 2A (HTR2A) small molecule agonists, cell-based qHTS assay (AID 1963587); further: nearly all actives have a fitted effect of over 30% in size
Summary of the method: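 HTR2A-CHO cells, plated 18 h at 37 C/5% CO2, dye-loaded 1 h at 37 C; compounds in DMSO added by pin tool (agonist mode). Intracellular calcium flux read as kinetic fluorescence on FDSS over 2 min at 1 s intervals.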

[13] = target: Muscarinic acetylcholine receptor M1 (Homo sapiens) (UniProt P11229); assay: Cholinergic receptor muscarinic 1 (CHRM1) small molecule agonists, cell-based qHTS assay (AID 1963589); further: nearly all actives have a fitted effect of over 35% in size
Summary of the method: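 Cells were plated and incubated 18 h at 37 C/5% CO2, loaded with calcium dye for 1 h at 37 C, then treated with compounds in DMSO. Fluorescence was recorded kinetically at 1 sec intervals.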

[14] = cAMP Responsive Elements (CRE) small molecule agonists, cell-based qHTS assay (AID 1963590)
Summary of the method: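 Cells carrying a CRE-driven beta-lactamase reporter (HEK 293T) are seeded, incubated overnight (18 h), and treated with test compounds for 3 h at 37 C; reporter activity is then detected with a FRET substrate after 2 h at room temperature.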

[15] = cAMP Responsive Elements (CRE) small molecule antagonists, cell-based qHTS assay (AID 1963591; active means well fitted inhibition curve with a large enough effect in the signal ratio in the repeat runs, not every such curve was filed as active; the % refers to the signal ratio)
Summary of the method: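 Cells (CRE-bla HEK 293T, DMEM with 10% dialyzed FBS and 25 mM HEPES) are seeded and incubated 18 h. Compounds are added with NKH477 agonist at 0.25 uM final for 3 h, then FRET substrate for 2 h.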

[16] = target: Beta-2 adrenergic receptor (Homo sapiens) (UniProt P07550); assay: Adrenergic beta2 receptor (ADRB2) small molecule antagonists, cell-based qHTS assay (AID 1963592); further: series mostly up to about 92 µM; nearly all actives have a fitted effect of over 50% in size
Summary of the method: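 Assay format: CHO-ADRB2 cells, 18-20hr seeding at 37C/5% CO2, then compound plus 1nM isoproterenol agonist mix for 0.5hr RT. Homogeneous time-resolved fluorescence cAMP detection after 1hr, expressed as 665/615 nm ratio.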

[17] = target: D(2) dopamine receptor (Homo sapiens) (UniProt P14416); assay: Dopamine D2 receptor (DRD2) small molecule agonists, cell-based qHTS assay (AID 1963594); further: nearly all actives have a fitted effect of over 35% in size
Summary of the method: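 HEK293 cells stably expressing DRD2 were cultured 24 h at 37 C, then given Ro20-1724 (0.1 mM final) and compounds for 10 min at room temperature. NKH477 (200nM) was then added for 30 min. cAMP was read by HTRF.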

[18] = target: D(2) dopamine receptor (Homo sapiens) (UniProt P14416); assay: Dopamine D2 receptor (DRD2) small molecule antagonists, cell-based qHTS assay (AID 1963595; active means well fitted inhibition curve with a large enough effect in the signal ratio in the repeat runs, with a control signal flat; the % refers to the signal ratio)
Summary of the method: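 Antagonist mode in DRD2-HEK293 cells: after compound addition with 0.1 mM Ro20-1724, cells received quinpirole (12 nM) and NKH477 (200 nM) for 30 min at room temperature; HTRF cAMP read after 1 h detection.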

[19] = target: Muscarinic acetylcholine receptor M1 (Homo sapiens) (UniProt P11229); assay: Cholinergic receptor muscarinic 1 (CHRM1) small molecule antagonists, cell-based qHTS assay (AID 1963588); further: nearly all actives have a fitted effect of over 40% in size; further: potency means the concentration at half of the fitted maximal effect
Summary of the method: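 Compounds were tested at 15 concentrations in three independent runs. Dye-loaded CHRM1-CHO cells were exposed 5 min at room temperature before stimulation by acetylcholine added at 50nM. Intracellular calcium was read kinetically on FDSS for 3 min.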

[20] = target: Beta-2 adrenergic receptor (Homo sapiens) (UniProt P07550); assay: Adrenergic beta2 receptor (ADRB2) small molecule agonists, cell-based qHTS assay (AID 1963593);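 further: CHO cells stably overexpressing human ADRB2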
Summary of the method: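 CHO cells stably over-expressing ADRB2 were plated overnight at 37C, then dosed with compounds plus a stimulation mix containing 100uM IBMX and 25uM Ro-20-1724 for 0.5hr at room temperature. cAMP was measured by HTRF competition, 1hr.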

Sequence of Muscarinic acetylcholine receptor M1 (Homo sapiens) (P11229 whole entry, looked up): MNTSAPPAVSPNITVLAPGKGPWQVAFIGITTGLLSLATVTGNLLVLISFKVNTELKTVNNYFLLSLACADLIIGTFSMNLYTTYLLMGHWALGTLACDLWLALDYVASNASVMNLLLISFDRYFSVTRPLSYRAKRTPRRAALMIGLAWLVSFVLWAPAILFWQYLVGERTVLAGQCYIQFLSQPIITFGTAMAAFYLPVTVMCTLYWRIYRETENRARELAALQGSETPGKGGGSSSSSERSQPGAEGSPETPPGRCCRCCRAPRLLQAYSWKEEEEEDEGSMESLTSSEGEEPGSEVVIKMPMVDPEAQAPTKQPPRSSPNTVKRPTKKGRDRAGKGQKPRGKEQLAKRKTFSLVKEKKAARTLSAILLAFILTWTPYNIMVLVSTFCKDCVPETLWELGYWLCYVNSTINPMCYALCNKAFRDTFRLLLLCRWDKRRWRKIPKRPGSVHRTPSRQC
Sequence of D(2) dopamine receptor (Homo sapiens) (P14416 whole entry, looked up): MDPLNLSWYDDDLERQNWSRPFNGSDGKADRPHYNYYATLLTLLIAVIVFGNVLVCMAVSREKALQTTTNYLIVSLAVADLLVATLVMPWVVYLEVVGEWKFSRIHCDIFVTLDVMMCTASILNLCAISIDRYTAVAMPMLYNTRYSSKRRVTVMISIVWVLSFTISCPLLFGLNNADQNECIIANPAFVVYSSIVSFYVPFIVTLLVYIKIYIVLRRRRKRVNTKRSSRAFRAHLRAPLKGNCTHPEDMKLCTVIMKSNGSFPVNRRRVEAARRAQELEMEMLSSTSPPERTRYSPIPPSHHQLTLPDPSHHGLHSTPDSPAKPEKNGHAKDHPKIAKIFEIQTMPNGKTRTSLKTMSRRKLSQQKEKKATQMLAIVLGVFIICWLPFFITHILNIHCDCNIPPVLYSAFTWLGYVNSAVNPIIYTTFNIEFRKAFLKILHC
Sequence of Gonadotropin-releasing hormone receptor (Homo sapiens) (P30968 whole entry, looked up): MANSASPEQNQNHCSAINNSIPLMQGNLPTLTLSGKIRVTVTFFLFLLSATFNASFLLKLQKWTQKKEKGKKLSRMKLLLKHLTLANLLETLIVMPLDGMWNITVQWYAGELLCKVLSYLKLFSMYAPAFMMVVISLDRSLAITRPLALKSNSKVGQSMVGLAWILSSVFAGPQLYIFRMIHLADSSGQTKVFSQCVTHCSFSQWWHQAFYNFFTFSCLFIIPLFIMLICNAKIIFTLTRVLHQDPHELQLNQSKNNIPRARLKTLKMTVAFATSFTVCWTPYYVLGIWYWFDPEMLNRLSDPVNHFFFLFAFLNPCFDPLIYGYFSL
Sequence of 5-hydroxytryptamine receptor 2A (Homo sapiens) (P28223 whole entry, looked up): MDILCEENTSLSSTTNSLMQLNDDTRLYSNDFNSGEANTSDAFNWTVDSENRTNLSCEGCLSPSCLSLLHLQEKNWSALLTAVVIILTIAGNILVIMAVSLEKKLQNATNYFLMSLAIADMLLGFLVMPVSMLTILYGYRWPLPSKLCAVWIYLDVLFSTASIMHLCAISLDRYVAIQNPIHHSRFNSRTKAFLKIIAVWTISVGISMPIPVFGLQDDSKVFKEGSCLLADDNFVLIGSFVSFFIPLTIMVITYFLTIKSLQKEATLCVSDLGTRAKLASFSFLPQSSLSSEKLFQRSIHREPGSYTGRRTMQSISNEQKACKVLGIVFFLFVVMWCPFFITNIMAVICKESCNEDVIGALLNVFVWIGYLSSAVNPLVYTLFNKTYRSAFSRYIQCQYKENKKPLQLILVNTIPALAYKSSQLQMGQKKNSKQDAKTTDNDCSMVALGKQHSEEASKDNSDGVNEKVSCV
Sequence of Beta-2 adrenergic receptor (Homo sapiens) (P07550 whole entry, looked up): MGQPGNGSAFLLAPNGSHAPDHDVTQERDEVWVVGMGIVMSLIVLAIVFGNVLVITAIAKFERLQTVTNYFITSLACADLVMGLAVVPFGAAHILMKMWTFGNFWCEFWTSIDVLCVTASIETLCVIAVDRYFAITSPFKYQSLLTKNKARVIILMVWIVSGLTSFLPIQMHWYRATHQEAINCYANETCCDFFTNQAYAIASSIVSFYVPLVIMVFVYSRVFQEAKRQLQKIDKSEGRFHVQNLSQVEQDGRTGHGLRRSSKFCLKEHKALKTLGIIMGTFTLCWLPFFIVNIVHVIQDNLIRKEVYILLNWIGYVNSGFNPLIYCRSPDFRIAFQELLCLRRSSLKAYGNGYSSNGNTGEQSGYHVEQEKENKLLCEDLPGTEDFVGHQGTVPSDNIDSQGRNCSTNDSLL
Sequence of KiSS-1 receptor (Homo sapiens) (Q969F8 whole entry, looked up): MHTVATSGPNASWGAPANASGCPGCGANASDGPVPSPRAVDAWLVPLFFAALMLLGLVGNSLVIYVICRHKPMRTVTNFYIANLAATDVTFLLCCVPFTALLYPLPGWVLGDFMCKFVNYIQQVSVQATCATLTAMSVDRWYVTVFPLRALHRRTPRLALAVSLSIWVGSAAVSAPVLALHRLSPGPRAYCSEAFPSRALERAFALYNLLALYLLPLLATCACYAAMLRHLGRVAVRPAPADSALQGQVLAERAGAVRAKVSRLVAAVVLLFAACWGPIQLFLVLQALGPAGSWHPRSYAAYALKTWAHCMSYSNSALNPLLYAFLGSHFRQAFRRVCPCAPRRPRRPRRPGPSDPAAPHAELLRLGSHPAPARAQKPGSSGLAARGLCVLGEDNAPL

CC(=O)Oc1cccc(O)c1
Potency [1]: inactive
Potency [2]: inactive
Potency [3]: inactive
Potency [4]: inactive
Potency [5]: inactive
Potency [6]: inactive
Potency [7]: inactive
Potency [8]: inactive
Potency [9]: inactive
Potency [10]: inactive
Potency [11]: inactive
Potency [12]: inactive
Potency [13]: inactive
Potency [14]: inactive
Potency [15]: inactive
Potency [16]: inactive
Potency [17]: inactive
Potency [18]: inactive

[Cl][Dy]([Cl])[Cl]
Potency [1]: inactive
Potency [2]: inactive
Potency [3]: inactive
Potency [4]: inactive
Potency [5]: inactive
Potency [6]: inactive
Potency [7]: inactive
Potency [8]: inactive
Potency [10]: inactive
Potency [11]: inactive
Potency [12]: inactive
Potency [19]: inactive
Potency [13]: inactive
Potency [14]: inactive
Potency [15]: inactive
Potency [16]: inactive
Potency [20]: inactive
Potency [17]: inactive

CN(C)CCOC(c1ccc(Cl)cc1)c1ccccn1 (configuration not stated)
Potency [1]: inactive
Potency [2]: inactive
Potency [3]: inactive
Potency [4]: inactive
Potency [5]: inactive
Potency [6]: inactive
Potency [7]: inactive
Potency [8]: inactive
Potency [9]: inactive
Potency [10]: inactive
Potency [11]: inactive
Potency [19]: 4.6 µM (active)
Potency [13]: inactive
Potency [14]: inactive
Potency [15]: inactive
Potency [16]: inactive
Potency [20]: inactive
Potency [17]: inactive

COc1c2ccoc2cc2oc(=O)ccc12
Potency [1]: inactive
Potency [2]: inactive
Potency [3]: inactive
Potency [4]: inactive
Potency [5]: inactive
Potency [6]: inactive
Potency [7]: inactive
Potency [8]: inactive
Potency [9]: inactive
Potency [10]: inactive
Potency [11]: inactive
Potency [12]: inactive
Potency [19]: inactive
Potency [14]: inactive
Potency [15]: inactive
Potency [16]: inactive
Potency [20]: inactive
Potency [17]: inactive
Potency [18]: inactive

C1=CCC2CC=CC2C1 (configuration not stated)
Potency [1]: inactive
Potency [2]: inactive
Potency [3]: inactive
Potency [4]: inactive
Potency [5]: inactive
Potency [6]: inactive
Potency [7]: inactive
Potency [8]: inactive
Potency [9]: inactive
Potency [10]: inactive
Potency [19]: 3.34 µM (active)
Potency [13]: inactive
Potency [14]: inactive
Potency [16]: inactive
Potency [20]: inactive
Potency [17]: inactive

CCCc1ccc(O)cc1
Potency [1]: inactive
Potency [2]: inactive
Potency [3]: inactive
Potency [4]: inactive
Potency [5]: inactive
Potency [6]: inactive
Potency [7]: inactive
Potency [8]: inactive
Potency [9]: inactive
Potency [10]: inactive
Potency [11]: inactive
Potency [12]: inactive
Potency [19]: inactive
Potency [14]: inactive
Potency [15]: inactive
Potency [16]: inactive
Potency [20]: inactive
Potency [17]: inactive
Potency [18]: inactive

Cc1ccc(C(C)(C)C)cc1
Potency [1]: inactive
Potency [2]: inactive
Potency [3]: inactive
Potency [4]: inactive
Potency [5]: inactive
Potency [6]: inactive
Potency [8]: inactive
Potency [9]: inactive
Potency [10]: inactive
Potency [11]: inactive
Potency [12]: inactive
Potency [19]: inactive
Potency [13]: inactive
Potency [14]: inactive
Potency [15]: inactive
Potency [16]: inactive
Potency [20]: inactive
Potency [17]: inactive
Potency [18]: inactive
